ATXN2 expr inh – Primary qHTS for Inhibitors of ATXN expression | HEK-293 ATXN2-luciferase reporter, luminescence, 24 h | 0.72% of 360,000 active | Potency, µM (series often up to 57 µM), for inactives: at the top dose activity change, negative = inhibition, hits mostly inhibitors; further: on the % scale 0 is the no-effect control and ±100 the full control effect; nearly all actives have a fitted effect of over 55% in size
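ATXN2-luciferase reporter cells (luciferase flanked by upstream and downstream ATXN2 gene portions) were treated 24 h at 37 °C with compounds at up to 57 uM. SteadyGlo luminescence gave expression; GF-AFC fluorescence gave viability.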
Nrf2 block – Nrf2 qHTS screen for inhibitors; A549 ARE-Fluc reporter, luciferase luminescence, 18-24 h; Potency, µM (series often up to 46 µM), for inactives: top-dose activity change, negative = inhibition, actives largely listed as inhibitors; 2.1% of 360,000 active; AID 504444, 2011; further: on the % scale 0 is the no-effect control and ±100 the full control effect; nearly all actives have a fitted effect of over 60% in size
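Nrf2 function is reported as luminescence of an ARE-controlled luciferase in A549 cells. Compounds were tested at several concentrations, and a CellTiter-Fluor read on the same wells flagged cytotoxicity.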
TGFb SMAD3 inh – qHTS for Inhibitors of TGF-b; HepG2 CAGA-GFP TGF-b/SMAD3 reporter, GFP fluorescence, 18 h; TGF-beta stimulated, 500 pg/mL final; Potency, µM (doses to about 46.1 µM), without a hit: top-dose activity, negative = inhibition, usual class: inhibitors; 1.2% of 410,000 active; further: on the % scale 0 is the no-effect control and ±100 the full control effect; nearly all actives have a fitted effect of over 65% in size
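Inhibition was scored as loss of TGF-beta-induced (500 pg/mL final, 18 hours, 37 degrees C) GFP in HEPG2 cells carrying a CAGA-GFP reporter, in DMEM with 1% FBS. Well GFP was summed per cell; Activity was normalised to unstimulated and stimulated DMSO wells, then concentration-response fitting.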
HepG2 tox-1 – qHTS for Inhibitors of TGF-b: Cytotox Counterscreen | HepG2 CAGA-GFP viability, ATP luminescence, 18 h | Potency, µM (doses to about 46.1 µM), for inactives: at the highest dose activity change, negative = cytotoxicity, most hits filed as cytotoxic | 0.76% of 410,000 active
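HepG2 CAGA-GFP cells (1000/well, DMEM with 1% FBS) received compound, then TGF-beta at 500 pg/mL final, and were incubated 18 hours at 37 degrees C. Viability was read by CellTiter-Glo luminescence. Media-only wells were set as complete cell-killing and DMSO as no toxicity.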
A549 tox – Nrf2 qHTS screen for inhibitors: counterscreen for cytotoxicity; A549 ARE-Fluc cells, CellTiter-Fluor viability, 18-24 h; Potency, µM (series often up to 46 µM), without a hit: top-dose activity change, negative = cytotoxicity, hits mostly inhibitors; 0.16% of 390,000 active; further: on the % scale 0 is the no-effect control and ±100 the full control effect
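A549 ARE-Fluc cells in 5% FBS OPTI-MEM, 5000 cells/well, rested 2 h then exposed to compounds in concentration-response for 18-24 h at 37 °C. Viability by CellTiter-Fluor fluorescence (Ex 405/Em 525) after 30 min; luciferase luminescence (BugLite, 15 min, RT) read afterwards.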
ATXN viability – Viability Counterscreen for Primary qHTS for Inhibitors of ATXN expression | S2 cells (HEK-293 line with an ATXN2-luciferase reporter) viability, CellTiter-Fluor protease fluorescence, 24 h | Potency, µM (doses to about 56.7 µM), actives largely listed as cytotoxic | 0.49% of 400,000 active; further: nearly all actives have a fitted effect of over 40% in size
TGFb CAGA inh – qHTS for Inhibitors of TGF-b: Confirmation of Cherry Picks; shares compounds with TGFb SMAD3 inh; HepG2 CAGA-GFP TGF-b reporter, GFP fluorescence, 18 h; cells stimulated with TGF-beta, 500 pg/mL; Potency, µM (doses to about 46.1 µM), without a hit: at the highest dose activity, negative = inhibition, hits mostly inhibitors; 63% of 1,600 active; AID 720534, 2013; further: on the % scale 0 is the no-effect control and ±100 the full control effect; nearly all actives have a fitted effect of over 65% in size
HepG2 tox-2 – qHTS for Inhibitors of TGF-b: Cytotox Counterscreen for Cherry Picks; shares compounds with TGFb SMAD3 inh; Potency, µM (highest dose often 46.1 µM), without a hit: top-dose activity, negative = cytotoxicity, hits mostly inhibitors; HepG2 CAGA-GFP viability, ATP luminescence, 18 h; cells stimulated with TGF-beta, 500 pg/mL; 27% of 1,600 active; further: on the % scale 0 is the no-effect control and ±100 the full control effect; nearly all actives have a fitted effect of over 70% in size
CCL64 TGFb inh – qHTS for Inhibitors of TGF-b: CCL64 Cells Orthogonal Assay for Cherry Picks. shares compounds with TGFb SMAD3 inh. CCL64 CAGA-GFP reporter, TGF-b stimulated, GFP fluorescence, 18 h. Potency, µM (doses to about 46.1 µM), for inactives: top-dose activity, negative = inhibition, usual class: inhibitors. 41% of 1,600 active. AID 720536, 2013; further: nearly all actives have a fitted effect of over 65% in size
TGFb COP inh – qHTS for Inhibitors of TGF-b: Hit Validation in HepG2 Cells using COP promoter. shares compounds with TGFb SMAD3 inh. HepG2 COP-GFP TGF-b reporter, GFP fluorescence, 18 h; cells stimulated by added recombinant TGF-beta. AID 720537, 2013. 3% of 1,600 active. Potency, µM (top dose mostly 46.1 µM), for the others: at the top dose activity, negative = inhibition, actives largely listed as inhibitors; further: nearly all actives have a fitted effect of over 70% in size
* marks the source's active call; other numbers are inactive results; i = inactive; ? = inconclusive; · = no result shown. Rows were chosen to be rich in hits. Some 3.8% of all compounds tested hit in one or more screens of this group. The call rests on the fitted dose curve; in most records, active means well fitted curve in the direction sought with a large enough effect; inconclusive means small, poorly fitted or top-dose-only effect, or another doubt; inactive means no such curve, though single readings can be large; an effect the other way counts as inactive or inconclusive. Potency means the concentration at half of the fitted maximal effect.

SMILES	ATXN2 expr inh	Nrf2 block	TGFb SMAD3 inh	HepG2 tox-1	A549 tox	ATXN viability	TGFb CAGA inh	HepG2 tox-2	CCL64 TGFb inh	TGFb COP inh
Cc1sc2nc(CSC(C)C(=O)Nc3cc(S(C)(=O)=O)ccc3Cl)[nH]c(=O)c2c1C (centres undefined)	-4%	6%	-2%	8%	-15%	i	·	·	·	·
COc1ccc(CNC(=O)C[C@H]2C[C@H](C(=O)N3CCOCC3)[C@@]3(CCC4CCCC4)c4[nH]c5cc(-c6ccco6)ccc5c4CCN3C2=O)cc1OC	?	23µM*	13µM*	-20%	-29%	i	6.5µM*	-21%	?	43%
COc1ccc(CCNC(=O)c2ccc(-c3ccc([N+](=O)[O-])cc3Cl)o2)cc1OC	-35%	?	10µM*	-24%	-8%	i	21µM*	?	9.2µM*	32%
Cc1ccc(CN=C(N)Nc2nc(C)cc(C)n2)cc1	-26%	8%	16µM*	-2%	-25%	i	15µM*	?	?	12%
O=C(c1c[nH]c(C(=O)N2CCN(c3ccccc3F)CC2)c1)c1cccc(Cl)c1Cl	·	-14%	10µM*	-5%	-6%	i	12µM*	?	?	70%
CC(=O)NC(c1ccc(C(C)C)cc1)c1c(O)ccc2ccccc12 (centres undefined)	2%	27%	?	-3%	-13%	i	·	·	·	·
COc1cc(N)c(NC(=O)/C=C/c2nc3cc(OC)c(OC)cc3[nH]2)cc1OC	·	·	12%	-2%	·	·	·	·	·	·
O=S(=O)(c1ccc(NC(=S)NN=Cc2ccccc2O)cc1)N1CCCCC1	-24%	?	13µM*	-6%	?	i	16µM*	?	?	1%
Cc1ccc(COC(=O)c2nn(C)c(=O)c3ccccc23)cc1	-16%	23µM*	?	-9%	-15%	i	?	3%	6%	-8%
